# Publication PMC4336329 (PLoS ONE, 2015)
# Screen size: about 310,000 compounds; about 14,000 (4.5%) showed an effect of 50% or more. The effect is printed as a negative number. The list comes from a sample in which strong results are over-represented; it also holds similar structures and randomly drawn compounds.
# Target: human ether-à-go-go-related gene (hERG) potassium channel (human, UniProt Q12809)
# Assay: primary screen, population patch clamp on CHO cells stably expressing hERG; higher = less effect of the substance
# 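Further: peak tail current of the secondary pulse compared with the same well before compound.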
# Chain of human ether-à-go-go-related gene (hERG) potassium channel (Q12809 whole entry, looked up): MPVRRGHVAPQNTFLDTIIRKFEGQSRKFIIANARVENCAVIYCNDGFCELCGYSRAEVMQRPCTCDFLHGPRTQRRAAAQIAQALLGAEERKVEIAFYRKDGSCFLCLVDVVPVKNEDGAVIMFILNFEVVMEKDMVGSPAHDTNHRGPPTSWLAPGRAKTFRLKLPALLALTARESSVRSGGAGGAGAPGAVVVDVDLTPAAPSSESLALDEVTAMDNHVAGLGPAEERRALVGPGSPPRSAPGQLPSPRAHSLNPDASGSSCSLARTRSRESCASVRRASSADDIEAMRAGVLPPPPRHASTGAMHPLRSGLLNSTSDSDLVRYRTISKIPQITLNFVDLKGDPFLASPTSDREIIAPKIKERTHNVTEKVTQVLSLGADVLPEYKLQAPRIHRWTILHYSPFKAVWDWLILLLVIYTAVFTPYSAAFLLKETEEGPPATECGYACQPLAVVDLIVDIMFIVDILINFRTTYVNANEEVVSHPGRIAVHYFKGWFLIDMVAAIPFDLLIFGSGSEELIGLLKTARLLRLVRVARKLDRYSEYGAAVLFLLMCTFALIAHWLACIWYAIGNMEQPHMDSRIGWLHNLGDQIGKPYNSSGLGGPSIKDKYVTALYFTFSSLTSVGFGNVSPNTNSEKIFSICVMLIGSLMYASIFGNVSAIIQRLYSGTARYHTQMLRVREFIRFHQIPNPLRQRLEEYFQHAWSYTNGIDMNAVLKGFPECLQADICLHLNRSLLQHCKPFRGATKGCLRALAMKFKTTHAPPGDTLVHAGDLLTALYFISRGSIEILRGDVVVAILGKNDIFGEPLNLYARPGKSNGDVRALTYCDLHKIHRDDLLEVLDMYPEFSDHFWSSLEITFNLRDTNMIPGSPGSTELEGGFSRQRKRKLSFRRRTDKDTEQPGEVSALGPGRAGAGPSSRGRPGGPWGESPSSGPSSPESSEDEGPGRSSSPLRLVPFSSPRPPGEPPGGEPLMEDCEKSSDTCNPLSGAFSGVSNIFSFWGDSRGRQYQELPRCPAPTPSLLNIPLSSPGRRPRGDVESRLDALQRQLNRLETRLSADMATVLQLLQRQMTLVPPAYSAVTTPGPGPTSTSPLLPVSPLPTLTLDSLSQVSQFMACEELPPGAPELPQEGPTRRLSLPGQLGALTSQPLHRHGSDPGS
row,SMILES,"hERG current change (%, negative = inhibition) at 10uM [%]"
1,Cc1cc(C)n2nnnc2n1,18.5
2,COCCCNCCCCOc1c(Cl)cc(C)cc1Br.O=C(O)C(=O)O,-49.2
3,CCOc1cc2c(cc1OCC)-n1cccc1C(c1ccc(C)cc1C)NC2.Cl (stereo not shown),-0.599
4,Cc1ccc2c(c1)nnn2C1CCN(C(=O)c2ccccc2F)CC1,-18.1
5,Cc1cc(N2CCN(S(=O)(=O)c3ccc(Cl)c(Cl)c3)CC2)c2ccccc2n1,-45.3
6,Cc1c(C(=O)C(=O)N2CCN(Cc3ccc4c(c3)OCO4)CC2)c2ccccc2n1C,-8.7
7,O=C1c2ccccc2C(=O)N1CCCCN(C(=O)c1cccc([N+](=O)[O-])c1)c1ccc(Cl)cc1,-7.96
8,COc1ccc(OC)c(CN2CCN(Cc3cc(OC)c(OC)c(OC)c3)CC2)c1,9.45
9,COc1ccc(CNCc2ccc3c(c2)OCO3)cc1Br.O=C(O)C(=O)O,-23.1
10,CCOCCCn1c(SCC(=O)N2CCOCC2)nc2ccccc2c1=O,-36
11,COC(=O)c1ccc(CSc2nnc3c(n2)[nH]c2ccccc23)cc1,-23.1
12,COc1ccc(C(=O)N2N=C(c3ccc(NS(C)(=O)=O)cc3)CC2c2cccs2)cc1 (stereo not shown),-10.6
13,Cc1ccc(-c2nnc(N3CCC(C)CC3)c3ccccc23)cc1,3.1
14,CCc1cccc(CC)c1NC(=O)CN1CCN(c2ccccc2)CC1.Cl,-15.7
15,COc1ccc(OCC(=O)N2CCC(Cc3ccccc3)CC2)cc1,-36
16,COc1ccc(S(=O)(=O)N2CCOCC2)cc1C(=O)N(C)Cc1ccccc1F,-37.8
17,Cc1ccc(S(=O)(=O)N(CCCO)CC(O)CON=C2c3ccccc3-c3ccccc32)cc1 (stereo not shown),14.4
18,Nc1c(N(CCC2=CCCCC2)C(=O)COc2ccc(F)cc2)c(=O)[nH]c(=O)n1Cc1ccccc1,-6.12
19,O=C(Nc1nnc(S(=O)(=O)N2CCOCC2)s1)c1ccccc1F,16.7
20,CC(C)CCC(O)(c1ccccc1)C(CN1CCOCC1)c1ccccc1.Cl (stereo not shown),-1.36
21,O=C(CN1CCN(c2cccc(C(F)(F)F)c2)CC1)N(C1CC1)C1CCS(=O)(=O)C1 (stereo not shown),-29.2
22,COCCNC(=O)C1CC2Cn3c(nc4ccccc43)C2N1C (stereo not shown),11.2
23,CCOc1ccccc1-c1nnc(CS(=O)(=O)c2ccccc2)o1,-52.5

row,SMILES,"hERG current change (%, negative = inhibition) at 10uM [%]"
1,N#Cc1ccc(S(=O)(=O)N2CCC(C(=O)N3CCN(Cc4ccc5c(c4)OCO5)CC3)CC2)cc1,-74.2
2,COc1cc2c(c(O)c1OC)-c1c(cc(OC)c(OC)c1OC)C[C@@H](C)[C@@H](C)C2,-78.6
3,N=c1c(-c2nc3ccccc3[nH]2)cc(C(=O)c2cccs2)nn1-c1ccccc1,-50.2
4,O=C(O)c1cc(=O)c2ccccc2[nH]1,8.86
5,CCn1c2c(c3cc(Cl)ccc31)CCCC2=O,3.71
6,CN(C)S(=O)(=O)c1cc(C(=O)Nc2ccccc2C(=O)NC2CC2)ccc1Cl,-62.2
7,Cc1ccc(C(=O)N2CCN=C2SCc2ccc([N+](=O)[O-])cc2)cc1,-70.5
8,O=C1COc2ccc(NC(=O)N3CCN(c4ccc(F)cc4)CC3)cc2N1,-79.8
9,O=C(/C=C/c1ccc([N+](=O)[O-])cc1)NCCc1ccc(F)cc1,-60.3
10,COc1ccccc1C(C#N)N1N=C(C)CC1c1ccccc1 (stereo not shown),1.69
11,COCCN1CCCC(CNCc2cn(C)nc2-c2ccc(Oc3ccccc3)cc2)C1 (stereo not shown),-33.2
12,COc1ccc(Nc2nnc(SCC3CCCO3)s2)cc1 (stereo not shown),-5.7
13,C=CCn1c(=O)/c(=C/c2ccc(O)cc2)s/c1=C(/C#N)c1nnc2n1CCCCC2,-16.6
14,Cc1cc2oc(=O)cc(CN3CCN(Cc4ccccc4)CC3)c2cc1Cl,-22.8
15,COc1ccccc1N1CCN(C(=O)Nc2ccc([N+](=O)[O-])cc2)CC1,-52.4
16,Cc1ccc(CNC(=O)CCC2CCCN(Cc3cc4ccccc4o3)C2)o1 (stereo not shown),-69.2
17,CCOC(=O)c1ccc(NC(=O)c2nc[nH]c2C(=O)N2CCN(c3ccccc3)CC2)cc1,3.29
18,CCCC[C@@H]1CNC(=S)N1CCCC,11
19,NC(=O)c1ccc(NC(=O)CN2CCN(Cc3ccccc3)CC2)cc1,-0.874
20,Cc1ccc2c(CN3CCN(S(=O)(=O)/C=C/c4ccccc4)CC3)cc(=O)oc2c1,-72.4
21,COc1cccc(-n2c(SCC(=O)NCCc3ccccc3)nnc2-c2ccoc2C)c1,-76.8
22,O=C(C1CCCCC1)N1CCCC(c2nc3c(nnn3Cc3ccccc3)c(=O)[nH]2)C1 (stereo not shown),-8.73
23,CCN(CC)c1nc2c(c(=O)[nH]c(=O)n2C)n1CCCc1ccccc1,-45.3

row,SMILES,"hERG current change (%, negative = inhibition) at 10uM [%]"
1,COc1ccc(OCCCCN2CCC(C)CC2)cc1.O=C(O)C(=O)O,-29
2,COc1ccc(S(=O)(=O)n2cnc3ccccc32)cc1.Cl,13.4
3,C=CCSc1nnc(CNC(=O)c2ccccc2C)n1C(C)C,5.68
4,O=C(NCC(c1ccco1)N1CCc2ccccc21)c1ccccc1Br (stereo not shown),-29.3
5,Cc1cccc(C(=O)NC2CCN(C(=S)NCc3ccco3)CC2)c1,-46.7
6,Cc1cc(C)cc(C(=O)N(CCc2ccccc2)C2=CC3CCC(C2)N3C)c1.Cl (stereo not shown),-60.7
7,Cn1c(SCc2ccc([N+](=O)[O-])cc2)nc2c(c1=O)SCC2,-67.5
8,O=C(CCNS(=O)(=O)c1ccc(Br)cc1)NCc1ccc2c(c1)OCO2,-3.3
9,O=C(Cc1ccccc1)N/N=C/c1ccc(-c2ccc([N+](=O)[O-])cc2)o1,4.21
10,COc1ccc(N2CCN(c3oc(-c4ccco4)nc3C#N)CC2)cc1,-47.9
11,O=S(=O)(Nc1nc2ccccc2nc1Nc1ccc2c(c1)OCO2)c1ccc(F)cc1,24.5
12,O=C(NCCC1CCCCN1S(=O)(=O)c1ccc(F)cc1)C(=O)NCc1ccccn1 (stereo not shown),-11.9
13,Cc1nc(SCC(=O)N2CCCCC2)c2c(C)c(C)sc2n1,-11.7
14,CCN(CC)c1cc(Oc2ccccc2)ncn1,-9.54
15,O=C(/C=C/c1ccccc1[N+](=O)[O-])NNC(=O)c1ccncc1,-7.86
16,O=C(NCCc1ccc(Cl)cc1)C1CCCN(c2ncnc3c2nc2n3CCCCC2)C1 (stereo not shown),-57.2
17,CN(C)CCCN(C(=O)c1cc2ccccc2oc1=O)c1nc2c(F)cccc2s1.Cl,-41.1
18,O=C(CCc1nnc(CCCCc2ccccc2)o1)NCCN1CCCCC1=O,18.2
19,COc1cc(NC(=O)C2CCCCC2)c(OC)cc1NC(=O)CN1CCCCC1,-12
20,Cc1c(CN2CCN(C)C(CCO)C2)[nH]c2c(Cl)cccc12 (stereo not shown),-42
21,COC(=O)Cc1cc(=O)oc2cc(O)ccc12,5.29
22,Cc1ccc(C2Nc3cccc4cccc(c34)N2)s1,-4.53
23,CCN(Cc1ccccc1)S(=O)(=O)c1cc(C(=O)NCCCN(C)C)ccc1OC,-50.3

row,SMILES,"hERG current change (%, negative = inhibition) at 10uM [%]"
1,Cc1ccc(S(=O)(=O)NC2=NCN(CCOC(=O)c3ccc([N+](=O)[O-])cc3)CN2)cc1,12.7
2,O=C(CCN1CCOCC1)N1CCc2c([nH]c3ccccc23)C1c1cccc(Cl)c1 (stereo not shown),-70.5
3,C#CCOCCOCCOCCNc1nc(N2CCN(C(=O)[C@H]([C@@H](C)CC)n3cc(CCCC[NH3+])nn3)CC2)nc(N2CCN(C(=O)[C@H](CCCC[NH3+])n3cc(CC(C)O)nn3)CC2)n1.[Cl-] (stereo partly shown),14.3
4,COc1cccc(NC(=O)CCC2CCN(C(=O)c3ccc(C(C)=O)s3)CC2)c1,-36.9
5,O=C(NCCCN1CCCC1)[C@H](CSCc1ccccc1)N1Cc2ccccc2C1=O,-56.8
6,ON1C2CCCCC2N(O)C1c1ccccc1 (stereo not shown),13.2
7,CC(=O)NC(=O)NC1CSCC1OC(C)=O (stereo not shown),15.8
8,COc1cc(/C=C/C(=O)OCC(=O)NC2CCS(=O)(=O)C2)ccc1OC(F)F (stereo not shown),-14
9,Cc1cc2oc(=O)cc(CN3CCN(S(=O)(=O)/C=C/c4ccccc4)CC3)c2cc1C,1.24
10,N/C(Cc1ccc([N+](=O)[O-])cc1)=N\OC(=O)C(c1ccccc1)c1ccccc1,-66.9
11,CCC(C(=O)N1CC2(C)CC1CC(C)(C)C2)N1C(=O)c2ccccc2C1=O (stereo not shown),-18.3
12,CCCn1c(=O)c2c(nc3n2CCCN3Cc2ccccc2)n(C)c1=O,-34.3
13,CC(C)(C)c1ccc(C(=O)Nc2cccnc2)cc1,-18.7
14,C1CN(CCN2CCOCC2)CCN1,21
15,Cc1ccc(-c2cc(C(F)(F)F)n3nc(C(=O)N4CCN5CCCC5C4)cc3n2)cc1 (stereo not shown),-48.3
16,CCOc1ccc(NC(=O)CCSc2ccc(C)cc2)cc1,8.63
17,COc1cc(-c2noc(CCCC(=O)NCc3ccco3)n2)cc(OC)c1OC,-12.1
18,c1ccc(-n2nnnc2CN2CCOCC2)cc1,14.8
19,Cc1ccccc1CNC(=O)/C=C\C(=O)O,3.23
20,COc1cccc(C(=O)CSc2nnnn2C)c1,4.88
21,Cc1cc(/C=C(\C#N)C(=O)Nc2ccccc2)c(C)n1-c1cccnc1,8.27
22,CCn1ncc(-c2ccnc3cc(C(=O)O)nn23)c1C,12.6
